The panel holds about 83,000 compounds, 20% with a hit somewhere; the sample as a whole holds those more often.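 Treatment: one concentration, 48 hours, 96-well format. Scoring: percent growth, with anything below 10 considered active.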 Values without a mark were called inactive. Active and inactive are the calls of the source.
Experiments:
Assay in all cases: NCI-60 one-dose screen, 48 h (100 = growth as untreated, 0 = no growth, -100 = all killed)
Conditions in all cases: 10 µM
HCT-15 colon = test system: HCT-15 colon
HT29 colon = test system: HT29 colon
SNB-75 CNS = test system: SNB-75 CNS
SNB-19 CNS = test system: SNB-19 CNS
U251 CNS = test system: U251 CNS
PC-3 prostate = test system: PC-3 prostate
SK-MEL-5 melanoma = test system: SK-MEL-5 melanoma
UACC-62 melanoma = test system: UACC-62 melanoma
LOX IMVI melanoma = test system: LOX IMVI melanoma
SK-MEL-28 melanoma = test system: SK-MEL-28 melanoma
SK-MEL-2 melanoma = test system: SK-MEL-2 melanoma
SN12C renal = test system: SN12C renal
UO-31 renal = test system: UO-31 renal
TK-10 renal = test system: TK-10 renal
ACHN renal = test system: ACHN renal
CAKI-1 renal = test system: CAKI-1 renal
A498 renal = test system: A498 renal
CCRF-CEM leukemia = test system: CCRF-CEM leukemia
MOLT-4 leukemia = test system: MOLT-4 leukemia

Structure (SMILES) | growth (HCT-15 colon) | growth (HT29 colon) | growth (SNB-75 CNS) | growth (SNB-19 CNS) | growth (U251 CNS) | growth (PC-3 prostate) | growth (SK-MEL-5 melanoma) | growth (UACC-62 melanoma) | growth (LOX IMVI melanoma) | growth (SK-MEL-28 melanoma) | growth (SK-MEL-2 melanoma) | growth (SN12C renal) | growth (UO-31 renal) | growth (TK-10 renal) | growth (ACHN renal) | growth (CAKI-1 renal) | growth (A498 renal) | growth (CCRF-CEM leukemia) | growth (MOLT-4 leukemia)
CCOC(=O)C1=C(Nc2ccc(OC)cc2)C(N)=NC1=N | 22% | 11.7% | 51.9% | 66.8% | 51.7% | 40.5% | 21.5% | 30.4% | 52% | 67.3% | 44.6% | 57% | 57.1% | 59.2% | 46.6% | 54.6% | 6.8% (active) | 15.8% | 26%
CCCCCCCCCCCCCC[n+]1ccc(C)cc1 | 47% | -9.48% (active) | -23.9% (active) | -50.2% (active) | -78.5% (active) | -37% (active) | -96.3% (active) | -71.5% (active) | -94.4% (active) | -20.4% (active) | 13.2% | -2.55% (active) | 23.7% | -41.2% (active) | 21.5% | 31.7% | 39.2% | -35.4% (active) | -36.6% (active)
FC(F)(F)c1ccc(-c2ncc(-c3ccc(C(F)(F)F)cc3)c(NCc3cc(C(F)(F)F)cc(C(F)(F)F)c3)n2)cc1 | 44.9% | 76.1% | 72.4% | 29.1% | 27.1% | 31.4% | 96.9% | 51.6% | 21.5% | 89.5% | 69.9% | 34.2% | 37.1% | 86.9% | 27.4% | 37.5% | 54.1% | 46.7% | 59.3%
Cn1cnc([N+](=O)[O-])c1/C=C1\Oc2ccc(Cl)cc2C1=O | 78.4% | 78.4% | 83.6% | 107% | 97.2% | 79.3% | 91.8% | 91.1% | 73% | 105% | 82.2% | 98.9% | 48.3% | 98.2% | 79.4% | 78.1% | 98.4% | 33.7% | 49.3%
COC(=O)c1c(C)nc(Nc2nc3ccccc3s2)nc1-c1ccc(Cl)cc1Cl | 92.2% | 114% | 87.2% | 92.3% | 111% | 91.3% | 105% | 96.1% | 101% | 109% | 120% | 99.8% | 81.2% | 120% | 96.7% | 99.6% | 100% | 95% | 84.7%
Cc1nc2sccn2c1-c1csc(Nc2cccc(Cl)c2C)n1 | 46.4% | 31% | 77.5% | 77.1% | 60.8% | 53.1% | 16.5% | 53.3% | 61.4% | 59.7% | 43.8% | 59.4% | 51.2% | 54.6% | 60.3% | 51.4% | 36.1% | 47.1% | 40.2%
COc1ccc(-c2nnc(COc3ccc(NC(=O)Nc4ccccc4)cc3F)o2)cc1 | 88.2% | 100% | 68.2% | 86.8% | 85% | 65.5% | 89% | 78% | 89.6% | 98.6% | 79.4% | 91.1% | 68.9% | 101% | 77.6% | 83.6% | 64% | 61.2% | 58.7%
CCCCCCCCCCCCCC[n+]1ccccc1 | 34.5% | -52.4% (active) | -39.5% (active) | -45.4% (active) | -88.3% (active) | -80.8% (active) | -95.3% (active) | -81.1% (active) | -72.1% (active) | -23.5% (active) | -78% (active) | -41.8% (active) | 5.61% (active) | -70.4% (active) | 4.31% (active) | -43.8% (active) | 7.27% (active) | -42.2% (active) | -51.9% (active)

Source: PubChem BioAssay (NCI)
